We go through 3 compounds from PubChem BioAssay (EPA / NIEHS).

By AC50 is commonly meant the concentration giving half of the maximal activity seen.

Test [1] has as its target Bile acid receptor (Homo sapiens) (UniProt Q96RI1). The test is described as follows: ATG_FXR_TRANS: Attagene TRANS-FACTORIAL HepG2 Assay for Farnesoid X Receptor (FXR) (AID 2282979; active = hit-call score of the fitted dose curve at least 0.9, where 1 is the maximum;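 note: hits raise reporter mRNA above DMSO so AC50 marks FXR activation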). As to conditions: HepG2 Attagene TRANS FXR-GAL4 reporter transcription. An outline of the steps:
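Transient transfection of HepG2 with multiplexed GAL4-UAS reporter units; exogenous FXR-GAL4 chimera. Dose 24 h → TriZol RNA → oligo(dT) RT → PCR, 6-FAM primer extension, HpaI cut → CE. Gain vs DMSO.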

A short description of test [2]: ATG_M_06_TRANS: Attagene TRANS-FACTORIAL HepG2 Assay for M06 Transcription Factor (Internal Marker) (AID 2282983; active = hit-call score of the fitted dose curve at least 0.9, where 1 is the maximum;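 note: reporter transcript level by RT-PCR then capillary electrophoresis fluorescence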). As to conditions: HepG2 Attagene TRANS M06 internal marker reporter. The method, boiled down:
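Background control endpoint: reporter mRNA from transiently transfected HepG2 after 24 h dosing, detected by RT-PCR with capillary electrophoresis fluorescence. Analysed for gain versus DMSO.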

The nature of test [3]: ATG_M_32_TRANS: Attagene TRANS-FACTORIAL HepG2 Assay for M32 Transcription Factor (Internal Marker) (AID 2282984; active = hit-call score of the fitted dose curve at least 0.9, where 1 is the maximum;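 note: transcript level of a background control reporter unit measured by RT-PCR and capillary electrophoresis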). To be noted: HepG2 Attagene TRANS M32 internal marker reporter. The method, boiled down: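 Read-out: fluorescent reporter cDNA fragments resolved by capillary electrophoresis after RT-PCR of total RNA. Transfected HepG2 cells were exposed to chemical for 24 h. Activity scored in the positive direction relative to DMSO.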

In test [4] the target is Transcriptional activator Myb (Homo sapiens) (UniProt P10242). Nature of the test: ATG_Myb_CIS: Attagene CIS-FACTORIAL HepG2 Assay for human Myeloblastosis (Myb) Proto-Oncogene Transcription Factor (AID 2282986). As to conditions: HepG2 Attagene CIS-FACTORIAL Myb reporter transcription; actives raise or lower the signal. The method, boiled down: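 Using HepG2 liver cells bearing transiently transfected cis-promoter reporter constructs, the assay measures induction or loss of reporter mRNA after 24 hours of dosing. Detection used fluorescently labeled RT-PCR products separated by capillary electrophoresis.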

Test [5] has as its target Nuclear respiratory factor 1 (Homo sapiens) (UniProt Q16656). The test is described as follows: ATG_NRF1_CIS: Attagene CIS-FACTORIAL HepG2 Assay for human Nuclear Respiratory Factor 1 (NRF1) Orphan Gene (AID 2282987). To be noted: HepG2 NRF1 cis-element reporter, Attagene multiplex; actives raise or lower the signal. An outline of the steps: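 Reporter mRNA induction or loss in HepG2 cells after 24 h dosing; cis-regulated reporter constructs report endogenous transcription-factor activity. Quantified by RT-PCR/capillary electrophoresis fluorescence, DMSO-referenced.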

The nature of test [6]: ATG_NFI_CIS: Attagene CIS-FACTORIAL HepG2 Assay for human Nuclear Factor I (NFI) (AID 2282989). To be noted: HepG2 cis-regulatory reporter, NFI response element transcription; actives raise or lower the signal. The method, boiled down: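 Cells: human liver HepG2, transiently transfected with promoter-regulated reporter transcription units. Exposure 24 h. Detection: fluorescent RT-PCR products separated by capillary electrophoresis, normalised to DMSO negative control.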

Test [7] addresses Myc proto-oncogene protein (Homo sapiens) (UniProt P01106). Nature of the test: ATG_Myc_CIS: Attagene CIS-FACTORIAL HepG2 Assay for human Myelocytomatosis (Myc) Proto-Oncogene Transcription Factor (AID 2282990). As to conditions: HepG2, Attagene cis-reporter transcription factor activity; actives raise or lower the signal. An outline of the steps: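 Read-out: fluorescent reporter mRNA fragments resolved by capillary electrophoresis after RT-PCR. Human HepG2 liver cells carried transfected cis-element reporter units and were dosed for 24 h. Gain or loss of signal fitted relative to DMSO baseline.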

The nature of test [8]: ATG_NRF2_ARE_CIS: Attagene CIS-FACTORIAL HepG2 Assay for human Nuclear Factor Erythroid 2 Related Factor 2 (NFR2) response to Antioxidant Response Elements (ARE) (AID 2282992).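 For AC50: reporter mRNA level measured by RT-PCR and capillary electrophoresis fluorescence.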 To be noted: HepG2 Attagene ARE/NRF2 reporter, transcription factor activity; actives raise or lower the signal. An outline of the steps: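 Fluorescence intensity of reporter-specific cDNA fragments, separated by capillary electrophoresis, reflects mRNA induction in transfected HepG2 cells at 24 h. Activity is fitted bidirectionally, DMSO serving as baseline.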

Test [9] can be described thus: ATG_Oct_MLP_CIS: Attagene CIS-FACTORIAL HepG2 Assay for human Octamer-Binding Transcription Factor (Oct) (AID 2282993). To be noted: HepG2 Attagene cis-factorial Oct reporter, mRNA; actives raise or lower the signal. An outline of the steps:
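HepG2, transient MRTU transfection, cis promoter elements; 24 h dosing; RT-PCR/CE fluorescence read-out of reporter mRNA; fit both directions vs DMSO.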

For test [10], the target named is Cellular tumor antigen p53 (Homo sapiens) (UniProt P04637). Nature of the test: ATG_p53_CIS: Attagene CIS-FACTORIAL HepG2 Assay for human p53 Transcription Factor (AID 2282994). To be noted: HepG2 p53 cis-element reporter, Attagene mRNA; actives raise or lower the signal. The method, boiled down:
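Transiently transfected HepG2 (multiple cis reporter transcription units); exposure 24 h; reporter RNA via RT-PCR, 6-FAM extension, 2 h HpaI digest at 37 C, CE detection; DMSO baseline.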

Test [11] in a line: BSK_3C_TissueFactor: BioMAP Diversity Plus: 3C Assay for Tissue Factor Biomarker Activity (AID 2282997). To be noted: BioMAP 3C HUVEC, tissue factor biomarker readout; actives raise or lower the signal. The method, boiled down:
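After a 24 h chemical exposure of primary human umbilical vein endothelial cells, Tissue Factor levels were quantified by ELISA.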

The nature of test [12]: BSK_3C_uPAR: BioMAP Diversity Plus: 3C Assay for Urokinase-type plasminogen activator receptor (uPAR) Biomarker Activity (AID 2282998). To be noted: BioMAP 3C HUVEC, uPAR biomarker ELISA; actives raise or lower the signal. An outline of the steps: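 A multiplexed primary-cell system built on human umbilical vein endothelium was used, with chemical present for 24 h before reading. Cell-surface uPAR was detected by ELISA; signal change in either direction counted against DMSO.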
(ELISA stands for enzyme-linked immunosorbent assay.)

A short description of test [13]: BSK_4H_Eotaxin3: BioMAP Diversity Plus: 4H Assay for Eotaxin 3 Biomarker Activity (AID 2283000).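 Note: CCL26 protein level quantified by ELISA in parallel with SRB cytotoxicity check.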 To be noted: primary human endothelial cells (HUVEC); actives raise or lower the signal. An outline of the steps: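 Chemicals were added to human umbilical vein endothelium cultures, and Eotaxin-3 was quantified by ELISA at 24 h. Values were derived by bidirectional fitting with DMSO serving as negative control and activity baseline.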

The nature of test [14]: ATG_NF_kB_CIS: Attagene CIS-FACTORIAL HepG2 Assay for human Nuclear Factor Kappa B (NF-kB) (AID 2282991). As to conditions: HepG2 Attagene cis-factorial NF-kB reporter mRNA; actives raise or lower the signal. The method, boiled down:
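DMSO served as negative control and baseline for bidirectional curve fitting. Transiently transfected HepG2 cells were dosed for 24 h, then reporter transcripts were measured by RT-PCR with capillary electrophoresis detection.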

Test [15] concerns the target Oxysterols receptor LXR-alpha (Homo sapiens) (UniProt Q13133). Nature of the test: ATG_LXRa_TRANS: Attagene TRANS-FACTORIAL HepG2 Assay for human Liver X Receptor alpha (LXRa) (AID 2282980; active = hit-call score of the fitted dose curve at least 0.9, where 1 is the maximum). As to conditions: HepG2 Attagene TRANS reporter, LXRa transactivation. An outline of the steps:
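Transfect HepG2 with GAL4-UAS multiplex reporter constructs (TRANS format, chimeric receptor-GAL4); treat 24 h; extract RNA, reverse-transcribe, PCR-amplify, FAM-label, HpaI-digest; resolve fragments by capillary electrophoresis. Upward response vs DMSO.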

In test [16] the target is Oxysterols receptor LXR-beta (Homo sapiens) (UniProt P55055). The test is described as follows: ATG_LXRb_TRANS: Attagene TRANS-FACTORIAL HepG2 Assay for human Liver X Receptor beta (LXRb) (AID 2282981; active = hit-call score of the fitted dose curve at least 0.9, where 1 is the maximum). To be noted: HepG2 Attagene TRANS GAL4-LXRb reporter, mRNA. The method, boiled down:
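Readout: fluorescent reporter mRNA fragments resolved by capillary electrophoresis after RT-PCR. System: transiently transfected human HepG2, exogenous LXRb-Gal4 chimera driving GAL4-UAS reporter, 24 h dosing. Activity fitted upward against DMSO baseline.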

Test [17] has as its target Hepatocyte nuclear factor 4-alpha (Homo sapiens) (UniProt P41235). The test is described as follows: ATG_HNF4a_TRANS: Attagene TRANS-FACTORIAL HepG2 Assay for human Hepatocyte Nuclear Factor 4 alpha (HNF4a) (AID 2282982; active = hit-call score of the fitted dose curve at least 0.9, where 1 is the maximum). To be noted: HepG2 HNF4a transactivation reporter, mRNA readout. An outline of the steps: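 Transient MRTU transfection of HepG2, 24 h dosing. Readout: reporter mRNA via RT-PCR + capillary electrophoresis, fluorescence; activity fit upward relative to DMSO control.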

In test [18] the target is Nuclear receptor subfamily 4 group A member 2 (Homo sapiens) (UniProt P43354). Nature of the test: ATG_NURR1_TRANS: Attagene TRANS-FACTORIAL HepG2 Assay for human Nuclear Receptor Related Protein 1 (NURR1) (AID 2282985; active = hit-call score of the fitted dose curve at least 0.9, where 1 is the maximum). To be noted: HepG2 Attagene TRANS reporter, mRNA readout. The method, boiled down: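 Read-out: reporter mRNA induction by RT-PCR plus capillary electrophoresis with fluorescence detection, after 24 h dosing of transfected HepG2 cells. Exogenous NR-Gal4 chimera activity drives GAL4-UAS reporter; activity fitted upward versus DMSO.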

Test [19] can be described thus: BSK_3C_VCAM1: BioMAP Diversity Plus: 3C Assay for Vascular cell adhesion molecule 1 (VCAM1) Biomarker Activity (AID 2282999). As to conditions: BioMAP 3C HUVEC, VCAM1 ELISA, cytokine-stimulated; actives raise or lower the signal. The method, boiled down: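 HUVEC primary cells, 24 h compound exposure; VCAM-1 by ELISA; gain/loss of signal fitted bidirectionally vs DMSO baseline.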

SMILES strings stand for the structures. Several values for one entry are separate records, joined by “and”; a condition that tells them apart may be missing. Equal entries are not always repeated. Records with an inconclusive call do not appear. More than one record can exist for a structure, and the calls need not agree. Activity calls are given as the source filed them. Rule for the calls, unless noted: active = hit-call score of the fitted dose curve at least 0.9, where 1 is the maximum; inactive = score below 0.9.

Sequence of Myc proto-oncogene protein (Homo sapiens) (P01106 whole entry, looked up, the tested form may be a part): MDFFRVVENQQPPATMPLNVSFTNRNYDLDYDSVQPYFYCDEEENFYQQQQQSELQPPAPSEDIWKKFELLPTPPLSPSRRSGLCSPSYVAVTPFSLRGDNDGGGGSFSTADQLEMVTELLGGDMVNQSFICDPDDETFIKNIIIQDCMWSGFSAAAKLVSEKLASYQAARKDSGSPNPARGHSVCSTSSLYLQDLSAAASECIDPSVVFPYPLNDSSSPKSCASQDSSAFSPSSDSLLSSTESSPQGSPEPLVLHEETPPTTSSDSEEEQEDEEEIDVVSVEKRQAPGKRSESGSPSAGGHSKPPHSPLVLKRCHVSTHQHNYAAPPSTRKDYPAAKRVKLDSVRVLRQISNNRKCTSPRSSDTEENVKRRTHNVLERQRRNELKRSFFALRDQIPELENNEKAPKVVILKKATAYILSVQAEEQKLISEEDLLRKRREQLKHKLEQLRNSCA
Sequence of Nuclear respiratory factor 1 (Homo sapiens) (Q16656 whole entry, looked up): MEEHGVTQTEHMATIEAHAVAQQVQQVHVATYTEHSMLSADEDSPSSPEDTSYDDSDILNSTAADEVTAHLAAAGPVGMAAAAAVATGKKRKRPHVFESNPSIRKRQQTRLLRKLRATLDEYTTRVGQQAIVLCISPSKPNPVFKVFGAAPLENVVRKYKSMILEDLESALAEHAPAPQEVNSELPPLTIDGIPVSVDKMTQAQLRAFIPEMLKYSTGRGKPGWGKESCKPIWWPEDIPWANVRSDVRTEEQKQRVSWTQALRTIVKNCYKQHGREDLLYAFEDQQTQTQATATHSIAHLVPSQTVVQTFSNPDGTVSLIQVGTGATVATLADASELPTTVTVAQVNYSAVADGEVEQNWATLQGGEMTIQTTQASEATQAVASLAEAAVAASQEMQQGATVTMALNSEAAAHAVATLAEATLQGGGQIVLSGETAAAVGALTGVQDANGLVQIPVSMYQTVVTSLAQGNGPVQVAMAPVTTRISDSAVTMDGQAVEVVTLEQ
Sequence of Nuclear receptor subfamily 4 group A member 2 (Homo sapiens) (P43354 whole entry, looked up, the tested form may be a part): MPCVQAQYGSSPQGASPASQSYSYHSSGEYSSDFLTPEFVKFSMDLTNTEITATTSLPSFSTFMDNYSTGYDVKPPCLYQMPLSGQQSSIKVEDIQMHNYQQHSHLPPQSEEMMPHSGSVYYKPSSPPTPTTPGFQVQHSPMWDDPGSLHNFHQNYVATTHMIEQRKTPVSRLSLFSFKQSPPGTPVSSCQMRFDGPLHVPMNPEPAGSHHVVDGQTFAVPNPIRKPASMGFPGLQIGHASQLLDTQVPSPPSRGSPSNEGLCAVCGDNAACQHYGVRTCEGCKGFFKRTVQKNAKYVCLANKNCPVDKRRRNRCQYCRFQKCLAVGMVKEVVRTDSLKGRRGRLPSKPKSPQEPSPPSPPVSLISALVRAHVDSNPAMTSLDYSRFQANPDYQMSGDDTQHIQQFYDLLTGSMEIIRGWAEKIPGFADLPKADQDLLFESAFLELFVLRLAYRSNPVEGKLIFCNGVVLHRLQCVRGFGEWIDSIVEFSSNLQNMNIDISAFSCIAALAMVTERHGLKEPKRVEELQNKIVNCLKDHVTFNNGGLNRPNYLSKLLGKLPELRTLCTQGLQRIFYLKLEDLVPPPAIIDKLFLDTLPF
Sequence of Cellular tumor antigen p53 (Homo sapiens) (P04637 whole entry, looked up): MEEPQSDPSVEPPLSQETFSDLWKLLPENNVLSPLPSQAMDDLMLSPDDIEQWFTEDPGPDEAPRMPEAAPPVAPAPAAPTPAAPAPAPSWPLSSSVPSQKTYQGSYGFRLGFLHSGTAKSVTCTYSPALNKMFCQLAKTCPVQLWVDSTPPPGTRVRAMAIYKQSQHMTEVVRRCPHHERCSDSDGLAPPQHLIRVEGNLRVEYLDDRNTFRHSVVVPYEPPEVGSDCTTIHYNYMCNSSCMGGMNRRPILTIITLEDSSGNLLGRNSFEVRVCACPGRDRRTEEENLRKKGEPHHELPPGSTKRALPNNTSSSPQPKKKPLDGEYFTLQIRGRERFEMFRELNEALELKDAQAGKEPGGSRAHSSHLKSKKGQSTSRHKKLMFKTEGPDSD
Sequence of Bile acid receptor (Homo sapiens) (Q96RI1 whole entry, looked up, the tested form may be a part): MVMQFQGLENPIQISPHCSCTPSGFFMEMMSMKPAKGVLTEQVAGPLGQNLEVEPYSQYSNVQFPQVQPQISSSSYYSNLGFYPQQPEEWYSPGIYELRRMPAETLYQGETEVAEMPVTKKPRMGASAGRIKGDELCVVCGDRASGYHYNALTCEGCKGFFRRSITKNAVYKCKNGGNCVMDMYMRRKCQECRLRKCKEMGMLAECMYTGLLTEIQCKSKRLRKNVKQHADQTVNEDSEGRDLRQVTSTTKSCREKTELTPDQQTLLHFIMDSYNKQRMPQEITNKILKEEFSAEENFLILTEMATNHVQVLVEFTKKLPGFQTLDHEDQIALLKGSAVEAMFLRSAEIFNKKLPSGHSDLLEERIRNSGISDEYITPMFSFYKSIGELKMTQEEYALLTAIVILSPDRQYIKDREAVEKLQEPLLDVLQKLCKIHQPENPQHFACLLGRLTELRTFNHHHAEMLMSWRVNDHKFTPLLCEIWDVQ
Sequence of Oxysterols receptor LXR-beta (Homo sapiens) (P55055 whole entry, looked up, the tested form may be a part): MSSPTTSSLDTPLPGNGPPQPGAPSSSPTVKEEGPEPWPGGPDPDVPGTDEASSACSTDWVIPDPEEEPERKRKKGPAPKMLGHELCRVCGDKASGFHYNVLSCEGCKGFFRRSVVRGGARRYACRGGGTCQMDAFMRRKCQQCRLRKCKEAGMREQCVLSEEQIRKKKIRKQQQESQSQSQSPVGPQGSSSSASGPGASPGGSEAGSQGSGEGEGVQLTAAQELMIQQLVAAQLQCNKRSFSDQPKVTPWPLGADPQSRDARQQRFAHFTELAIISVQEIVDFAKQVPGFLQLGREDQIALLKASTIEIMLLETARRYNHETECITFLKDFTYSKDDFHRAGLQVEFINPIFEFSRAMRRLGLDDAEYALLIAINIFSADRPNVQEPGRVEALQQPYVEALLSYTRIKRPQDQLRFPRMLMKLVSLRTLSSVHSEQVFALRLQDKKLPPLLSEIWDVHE
Sequence of Hepatocyte nuclear factor 4-alpha (Homo sapiens) (P41235 whole entry, looked up): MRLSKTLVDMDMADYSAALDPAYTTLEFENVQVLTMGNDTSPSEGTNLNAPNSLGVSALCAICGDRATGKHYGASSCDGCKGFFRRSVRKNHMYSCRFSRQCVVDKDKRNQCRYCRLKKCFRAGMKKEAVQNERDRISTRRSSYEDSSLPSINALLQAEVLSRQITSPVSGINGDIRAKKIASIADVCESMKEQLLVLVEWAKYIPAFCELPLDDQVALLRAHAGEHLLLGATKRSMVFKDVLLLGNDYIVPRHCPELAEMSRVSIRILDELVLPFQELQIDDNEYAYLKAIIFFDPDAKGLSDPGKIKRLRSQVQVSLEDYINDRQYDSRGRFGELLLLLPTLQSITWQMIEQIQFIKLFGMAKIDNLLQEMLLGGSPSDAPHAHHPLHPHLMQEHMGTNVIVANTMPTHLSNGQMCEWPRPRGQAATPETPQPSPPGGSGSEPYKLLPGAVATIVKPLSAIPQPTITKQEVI
Sequence of Transcriptional activator Myb (Homo sapiens) (P10242 whole entry, looked up): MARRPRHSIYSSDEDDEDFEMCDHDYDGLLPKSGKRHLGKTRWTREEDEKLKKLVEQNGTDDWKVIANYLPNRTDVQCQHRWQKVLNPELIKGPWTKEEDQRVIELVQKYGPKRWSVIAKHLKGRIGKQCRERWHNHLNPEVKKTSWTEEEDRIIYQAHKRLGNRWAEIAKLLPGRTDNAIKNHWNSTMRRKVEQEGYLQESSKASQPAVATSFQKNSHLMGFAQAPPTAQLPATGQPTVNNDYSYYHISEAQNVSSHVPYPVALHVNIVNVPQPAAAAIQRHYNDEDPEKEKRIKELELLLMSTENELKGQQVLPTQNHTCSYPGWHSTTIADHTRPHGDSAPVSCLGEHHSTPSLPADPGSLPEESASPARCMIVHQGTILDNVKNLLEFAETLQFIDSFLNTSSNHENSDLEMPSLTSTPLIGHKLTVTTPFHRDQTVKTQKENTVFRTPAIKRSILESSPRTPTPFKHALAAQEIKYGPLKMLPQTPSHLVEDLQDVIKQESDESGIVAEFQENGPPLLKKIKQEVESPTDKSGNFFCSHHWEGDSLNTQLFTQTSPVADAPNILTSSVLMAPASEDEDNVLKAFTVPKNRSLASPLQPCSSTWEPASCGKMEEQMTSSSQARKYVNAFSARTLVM
Sequence of Oxysterols receptor LXR-alpha (Homo sapiens) (Q13133 whole entry, looked up, the tested form may be a part): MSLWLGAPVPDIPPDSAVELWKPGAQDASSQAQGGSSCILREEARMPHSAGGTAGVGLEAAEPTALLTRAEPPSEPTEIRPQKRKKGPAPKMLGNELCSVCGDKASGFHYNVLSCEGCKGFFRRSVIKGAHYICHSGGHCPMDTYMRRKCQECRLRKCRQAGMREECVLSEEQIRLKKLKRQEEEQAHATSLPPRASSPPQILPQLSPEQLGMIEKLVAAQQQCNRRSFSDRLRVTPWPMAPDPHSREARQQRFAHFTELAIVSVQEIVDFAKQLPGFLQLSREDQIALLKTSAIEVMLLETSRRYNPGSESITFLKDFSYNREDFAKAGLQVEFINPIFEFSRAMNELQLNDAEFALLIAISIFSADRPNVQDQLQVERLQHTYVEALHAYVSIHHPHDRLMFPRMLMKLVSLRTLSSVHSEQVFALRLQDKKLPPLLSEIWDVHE

With `CC1=C2C[C@H]3[C@@H](CC=C4C[C@@H](O)CC[C@@]43C)[C@@H]2CC[C@]12O[C@@H]1C[C@H](C)CN[C@H]1[C@H]2C`, the compound was called inactive in test [1], in test [2], in test [3], in [4], in [5] and in [6]. The compound was called inactive in test [7], in [8], in [9], in [10], in test [11] and in test [12]. The outcome in test [13] was inactive.
`C1CC2OC2CC1C1CO1` (stereo not drawn): the call in test [1], in test [3], in [5], in test [6], in test [7] and in test [14] was inactive. The result in [9], in test [10], in test [11], in test [12] and in test [13] was inactive. Also, the AC50 in [8] was 123 µM (active).
On to `Oc1c(Cl)c(Cl)c(Cl)c(Cl)c1Cl`, for which the compound was called inactive in test [1], in test [15], in test [16], in [17], in [2] and in [3]. Further, the result in [18], in [5], in test [6], in [7], in test [14] and in test [10] was inactive. Moreover, the result in test [11] was inactive. Moreover, the concentration at half-maximal activity (AC50) is 12.5 µM (active) and 25.7 µM (active) in test [5]; 27.4 µM (active) and 51 µM (active) in [6]; 50 µM (active) and 91.9 µM (active) in test [7]; 9.11 µM (active) in test [14]; 13.7 µM (active) and 12.5 µM (active) and 2.62 µM (active) in [8]; 31.1 µM (active) and 11.4 µM (active) and 73.1 µM (active) in test [9]. The half-maximal activity concentration (AC50) in test [10] was 51 µM (active); in test [11], 26.9 µM (active); in [12], 13.5 µM (active) and 10.7 µM (active); in test [19] it was 10.2 µM (active) and 32.3 µM (active).
